Results reported in PubChem BioAssay AID1159580 (chemical genetic matrix, 2015).
Where “and” joins values, the source holds several entries; their conditions need not be identical. Equal entries are not always repeated. In all, about 5,500 compounds went through this assay and about 2,000 (36%) were called active. Roughly 18% stayed inconclusive and do not appear here. No stated cut-off is given here; in the data, active means normalized growth mostly below about 0.91 (no sharp cut-off); inconclusive means no clear call, values can overlap the other calls; inactive means mostly above about 0.92. This is one part of the list.

Test: chemical genetic growth profiling, strain panel (AID 1159580);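 further: tested at 20 µM; growth read once vehicle control cultures reached saturation at 30 °C; 1 = growth at the plate median or of vehicle wells; lower values mean less growth of the strain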
Details: S. cerevisiae deletion strains, growth OD

Measured: normalized growth

C[C@]12CCC(=O)C=C1CCC1C2C(=O)C[C@@]2(C)C1CC[C@]2(O)C(=O)CO (stereo partly drawn)
inactive: locus YAL013W, strain DEP1, hits give low values 1 | locus YAL021C, strain ccr4, hits give low values 1.01 | locus YAL026C, strain drs2, hits give low values 1 | locus YAL030W, strain snc1, hits give low values 1 | locus YBL061C, strain skt5, hits give low values 1 | locus YBR009C, strain hhf1, hits give low values 0.992 | locus YBR021W, strain FUR4, hits give low values 1 | locus YBR023C, strain chs3, hits give low values 1.01 | locus YBR171W, strain sec66, hits give low values 1.01 | locus YBR229C, strain ROT2, hits give low values 1 | locus YBR231C, strain swc5, hits give low values 0.986 | locus YBR279W, strain paf1, hits give low values 1 | locus YCL011C, strain gbp2, hits give low values 1.01 | locus YCL016C, strain dcc1, hits give low values 1 | locus YCL029C, strain bik1, hits give low values 1.01 | locus YCL061C, strain MRC1, hits give low values 0.999 | locus YCL069W, strain vba3, hits give low values 1 | locus YCR088W, strain abp1, hits give low values 1.01 | locus YDL005C, strain med2, hits give low values 0.993 | locus YDL035C, strain GPR1, hits give low values 1.02 | locus YDL040C, strain nat1, hits give low values 1 | locus YDL074C, strain BRE1, hits give low values 1.05 | locus YDL101C, strain DUN1, hits give low values 1 | locus YDL134C, strain PPH21, hits give low values 0.986 | locus YDL185W, strain tfp1, hits give low values 1.01 | locus YDL192W, strain arf1, hits give low values 1.02 | locus YDR001C, strain nth1, hits give low values 1 | locus YDR069C, strain doa4, hits give low values 0.988 | locus YDR101C, strain arx1, hits give low values 1.04 | locus YDR137W, strain rgp1, hits give low values 1.01 | locus YDR159W, strain sac3, hits give low values 0.981 | locus YDR162C, strain NBP2, hits give low values 0.984 | locus YDR195W, strain ref2 0.973 | locus YDR297W, strain sur2, hits give low values 1 | locus YDR318W, strain mcm21, hits give low values 0.986 | locus YDR334W, strain swr1, hits give low values 1.01 | locus YDR335W, strain msn5, hits give low values 1.01 | locus YDR388W, hits give low values 1.01 | locus YDR392W, strain spt3, hits give low values 0.929 | locus YDR502C, strain sam2, hits give low values 1.01 | locus YEL003W, strain gim4, hits give low values 1.01 | locus YEL037C, strain rad23, hits give low values 1.01 | locus YEL061C, strain CIN8 (second series), hits give low values 1.01 | locus YEL061C, strain CIN8, hits give low values 0.998 | locus YER015W, strain faa2, hits give low values 1 | locus YER016W, strain bim1, hits give low values 1 | locus YER110C, hits give low values 1.01 | locus YER111C, strain swi4, hits give low values 1 | locus YER155C, strain BEM2 (second series), hits give low values 1 | locus YER155C, strain BEM2, hits give low values 1 | locus YER167W, strain BCK2, hits give low values 0.994 | locus YFR010W, strain ubp6, hits give low values 1 | locus YGL078C, strain dbp3, hits give low values 1.02 | locus YGL086W, strain mad1, hits give low values 1.02 | locus YGL167C, strain pmr1, hits give low values 1 | locus YGL173C, strain kem1, hits give low values 1.01 | locus YGL227W, strain vid30, hits give low values 1 | locus YGL240W, strain doc1, hits give low values 0.975 | locus YGL248W, strain PDE1, hits give low values 0.984 | locus YGL253W, strain hxk2, hits give low values 1.01 | locus YGR078C, strain PAC10, hits give low values 0.986 | locus YGR135W, strain pre9, hits give low values 0.968 | locus YGR229C, strain SMI1, hits give low values 0.989 | locus YGR252W, strain gcn5, hits give low values 0.976 | locus YHR013C, strain ard1, hits give low values 0.979 | locus YHR027C, strain rpn1, hits give low values 1.01 | locus YHR030C, strain SLT2, hits give low values 0.995 and 0.999 | locus YHR079C, strain IRE1 (second series), hits give low values 1.01 | locus YHR079C, strain IRE1, hits give low values 0.985 | locus YHR094C, strain hxt1, hits give low values 0.996 | locus YHR129C, strain ARP1, hits give low values 1 | locus YHR142W, strain chs7, hits give low values 1.02 | locus YHR200W, strain rpn10, hits give low values 0.999 | locus YIL066C, strain RNR3, hits give low values 0.987 | locus YIL073C, strain SPO22, hits give low values 1.04 | locus YIL125W, strain kgd1, hits give low values 1.01 | locus YIR030C, strain dcg1, hits give low values 0.997 | locus YJL092W, strain hpr5, hits give low values 1.01 | locus YJL095W, strain BCK1 (second series), hits give low values 1.01 | locus YJL095W, strain BCK1, hits give low values 0.975 and 0.986 | locus YJL115W, strain asf1, hits give low values 1.01 | locus YJL129C, strain trk1, hits give low values 1.01 | locus YJL134W, strain LCB3, hits give low values 1 | locus YJL154C, strain vps35, hits give low values 1.02 | locus YJL164C, strain tpk1, hits give low values 0.996 | locus YJL166W, strain qcr8, hits give low values 0.987 | locus YJL168C, strain set2, hits give low values 1.01 | locus YJL187C, strain SWE1 (second series), hits give low values 0.994
